From PubChem BioAssay
Sm TGR block: blocks Schistosoma mansoni thioredoxin glutathione reductase. purified TGR, DTNB reduction, TNB absorbance 405 nm. hit rate 3% among 360,000. AID 485364. Potency, µM (titrated, usually from 114 µM), most hits filed as inhibitors. Q962Y6; also: nearly all actives have a fitted effect of over 60% in size
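First, TGR (20 nM dispensed) and NADPH were mixed with compound. Second, a 15 min room-temperature incubation followed. Third, further NADPH and then DTNB were added to start the reaction. Finally, TNB absorbance was monitored kinetically.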
RE007 growth inh: less growth of the S. pombe RE007 Vpr strain; AID 651644; Potency, µM (titrated, usually from 92.2 µM), usual class: inhibitors; S. pombe RE007 Vpr strain, BacTiter-Glo ATP luminescence, 24 h; hit rate 0.21% among 360,000; active = well fitted falling curve with a large enough effect; inconclusive = small, poorly fitted or top-dose-only effect; inactive = no such curve, though single readings can be large or run the other way; also: nearly all actives have a fitted effect of over 50% in size
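Fission yeast strain RE007, carrying one chromosomally integrated HIV-1 vpr copy, was seeded at OD 0.01 in PMG+AL medium with 23 nL pinned compound. After 24 h at 30 °C and 99% humidity, viability was read by BacTiter-Glo luminescence.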
LmPK inhibitor: inhibitors of Leishmania mexicana pyruvate kinase; Q27686; purified LmPK, Kinase-Glo ATP luminescence, 1 h; Potency, µM (highest dose often 57.5 µM), actives largely listed as inhibitors; hit rate 0.37% among 290,000
Target sequence (Q27686 whole entry, looked up): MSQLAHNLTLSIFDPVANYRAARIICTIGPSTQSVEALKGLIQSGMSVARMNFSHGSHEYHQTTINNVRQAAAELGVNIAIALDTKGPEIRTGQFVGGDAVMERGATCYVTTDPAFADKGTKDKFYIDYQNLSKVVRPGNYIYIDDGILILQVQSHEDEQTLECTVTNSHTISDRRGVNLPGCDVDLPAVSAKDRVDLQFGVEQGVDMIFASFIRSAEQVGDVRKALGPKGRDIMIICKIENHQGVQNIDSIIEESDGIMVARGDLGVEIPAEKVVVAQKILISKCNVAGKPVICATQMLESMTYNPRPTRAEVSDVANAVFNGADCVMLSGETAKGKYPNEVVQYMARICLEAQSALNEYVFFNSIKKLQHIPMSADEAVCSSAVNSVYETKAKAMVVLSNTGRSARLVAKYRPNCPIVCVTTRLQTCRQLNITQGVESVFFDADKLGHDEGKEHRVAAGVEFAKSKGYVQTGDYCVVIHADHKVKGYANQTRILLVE
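Kinase-Glo luminescence read after 1 h RT reaction of 0.1 nM LmPK with 0.5 mM PEP and 0.1 mM ADP. Activity scaled between uninhibited and enzyme-free controls.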
TbPYK inhibitor: T. brucei pyruvate kinase inhibition. Q57TT1. TbPYK enzyme, Kinase-Glo Plus ATP luminescence, 45 min. hit rate 0.12% among 410,000. Potency, µM (doses to about 76.8 µM), hits mostly inhibitors; also: nearly all actives have a fitted effect of over 50% in size
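In this concentration-response screen, enzyme-free wells defined baseline while DMSO plates tracked drift. Each reaction combined TbPYK, substrate, compound and 130 uM ADP for 45 min at room temperature. Kinase-Glo Plus luminescence gave the signal.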
A number is an active result; n = inactive; u = inconclusive; x = no result shown; [ ] = another dose, or the depositor's remark. Compounds with a hit are over-represented: about 3% of the library has one in this group of screens. Unless noted, calls follow the shape of the dose curve; as a rule, active = well fitted curve in the direction sought with a large enough effect; inconclusive = small, poorly fitted or top-dose-only effect, or another doubt; inactive = no such curve, though single readings can be large; an effect the other way counts as inactive or inconclusive.

SMILES	Sm TGR block	RE007 growth inh	LmPK inhibitor	TbPYK inhibitor
OCCC1CN(Cc2ccccc2O)CCN1CCCc1ccccc1 (configuration not stated)	n	n	n	n
CC(=O)OCCNc1cc(N2CCN(C)CC2)c2noc3c2c1C(=O)c1ccccc1-3	n	n	n	u
Cc1ccc(S(=O)(=O)N(C)C)cc1NC(=S)Nc1ccc2cn[nH]c2c1	18µM	n	n	n
CN(Cc1ccccc1)C1CC(=O)N(c2ccc(C(=O)O)cc2)C1=O (configuration not stated)	20µM	n	n	n
CC1=C(O)C(=O)C=C2C1=CC=C1C2(C)CCC2(C)C3CC(C)(C(=O)O)CCC3(C)CCC12C (configuration not stated)	x	u	x	35µM
O=c1c(Cl)c(Cl)cnn1Cc1ccccc1Cl	13µM	n	n	n
CCc1ccc(C(=O)c2cn(CC(=O)Nc3cc(C)ccc3C)c3nc(C)ccc3c2=O)cc1	n	x	x	n
O=C(CN1CCN(Cc2ccc(F)cc2Cl)S1(=O)=O)Nc1ccc(F)cc1	n	x	x	n[15.4 µM]
CCOc1cc(/C=C2\C(=O)N(CCc3ccc(OC)c(OC)c3)C(C)=C2C(=O)OC)ccc1O	20µM	n	n	n
CCc1ccc(NC(=O)c2sc3nc(C)c(Cl)c(C)c3c2NC(=O)c2ccccc2)cc1	n	x	x	n
Cn1cc(Br)c(C(=O)NNC(=O)c2ccc(Cl)cc2)n1	n	n	n	n
COCCn1c(C)cc(O)c(C(c2ccc(OC)cc2)N2CCCCC2)c1=O (configuration not stated)	u	x	x	n
O=C(O)CCCn1c(=S)[nH]c2c(sc3ccc([N+](=O)[O-])cc32)c1=O	n	n	u	20µM
CCN(CC)CCCNC(=O)/C=C/C(=O)O	2.5µM	n	n	n
Cc1c(NC(=S)NC(=O)c2sc3ccccc3c2Cl)cccc1C(=O)O	3.2µM	n	n	n
COc1ccc(N2CCN(Cc3nnc(-c4cccc(Br)c4)o3)CC2)cc1	n	x	x	n
CCOC(=O)COc1ccc2nsnc2c1Cl	n	n	n	n
CCc1nnc(NC(=O)/C=C/c2ccco2)s1	40µM	n	n	n
COc1cccc(CC2(CO)CCCN(Cc3ccc(-c4ccco4)cc3)C2)c1 (configuration not stated)	17.8µM	n	n	n
COc1cccc(-n2c(C)nc3c(cnn3-c3ccc(C)c(C)c3)c2=O)c1	n	x	x	n
COc1cccc(NC(=O)Cn2c(=O)n(Cc3ccc(C(=O)NCc4ccc(C)cc4)cc3)c(=O)c3ccccc32)c1	n	x	x	n
O=C(Nc1nc2c(s1)CCCC2)c1ccc(Br)o1	n	n	u	n
Cc1sc2nc(CN3CCCC3)nc(NCc3ccncc3)c2c1C	39.8µM	n	n	n
O=C(/C=C/c1ccccc1)CC(O)(c1ccccc1)C(F)(F)C(F)F (configuration not stated)	25.1µM	n	n	n
CCOC(=O)C(C#N)C(Cc1ccccc1)c1ccco1 (configuration not stated)	45µM	n	n	n
SMILES	Sm TGR block	RE007 growth inh	LmPK inhibitor	TbPYK inhibitor
CCS(=O)(=O)c1c([N+](=O)[O-])ncn1C	0.63µM	n	n	n
COc1ccc(N2C(=O)/C(=C/c3ccc(C)o3)C(=O)NC2=S)c(OC)c1	1.3µM	n	n	u
CS/C(=C\[N+](=O)[O-])Nc1ccc(OC(F)(F)F)cc1	0.282µM	n	n	n
O=C1CC(SCc2nc3ccccc3[nH]2)C(=O)N1c1ccc(F)cc1 (configuration not stated)	45µM	u	n	n
O=C(CCc1nnc2n(Cc3ccccc3Cl)c(=O)c3ccccc3n12)Nc1ccccc1	n	x	x	n
O=C1NC(c2cccc(Br)c2)=N/C1=C\c1ccco1	79µM	n	n	n
COc1cc(C=NN2CCCCC2)cc(OC)c1OC	x	n	x	n
C#CCOCCOCCOCCNc1nc(N2CCN(C(=O)C([C@@H](C)CC)n3cc(C(N)CO)nn3)CC2)nc(N2CCN(C(=O)[C@H](CCC(=O)O)n3cc(C(N)Cc4ccc(O)cc4)nn3)CC2)n1 (some centres not stated)	u	x	n	x
Cc1[nH]nc2c1C(c1ccc(-c3ccccc3C#N)o1)C(C#N)=C(N)O2 (configuration not stated)	13µM	n	n	n
CC(=O)c1sc(NC(=O)c2ccc(Cn3cc(Br)cn3)o2)nc1C	50µM	n	n	n
Cc1ccc(S(=O)(=O)Cn2nnnc2C(C(C)C)N2CCc3ccccc3C2)cc1 (configuration not stated)	28.2µM	n	n	n
Cc1ccc(N2C(=O)NC(=O)/C(=C/C=C/c3ccco3)C2=O)cc1	u	n	n	n
O=C(CC(NCc1cccnc1)C(=O)O)Nc1ccc(F)cc1 (configuration not stated)	n	x	x	n
